# Results taken from PubChem BioAssay (NCI).
# About 83,000 compounds went through this panel and 20% of them were active in at least one assay; those are over-represented in the sample as a whole.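 Testing used 96-well plates and a 48-hour single-concentration exposure. Example: -40 means 40% of the starting cells died.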 Values without a mark were called inactive. Active and inactive are the calls of the source. How the source made its calls: active means growth percent below 10; inactive means the rest.
# Test system: HL-60(TB) leukemia
# Experiment: NCI-60 one-dose screen, 48 h (100 = growth as untreated, 0 = no growth, -100 = all killed)
# Conditions: 10 µM unless noted
row,SMILES,growth
1,O=C(Cn1cncn1)Nc1ccc(-c2nc3ccccc3s2)cc1,102%
2,CCCCCCCCCCC/C=C\C[C@H](O)C/C=C1/C(=O)C=C[C@@H]1C/C=C\CCCC(=O)OC,-20% (active)
3,COC(=O)[C@]12CC[C@@H](C)[C@H](C)[C@@H]1C1=CC[C@@H]3[C@@]4(C)C(C=O)=C[C@@](C)(COC(C)=O)[C@@H]4C(=O)C[C@@]3(C)[C@]1(C)CC2,29.8%
4,CCn1cc(Cc2cc(C(=O)Nc3cc4cc(OC)c(OC)cc4c(C)n3)ccc2Cl)cn1,13.9%
5,C/C(=N\OC(=O)Nc1ccccc1)c1ccccc1,119%
6,NS(=O)(=O)c1cn(-c2ncnc3nc[nH]c23)ccc1=O,79.5%
7,N#Cc1c(NC(=O)c2ccccc2I)sc2c1CCCC2,12.6%
8,COc1ccc(C[n+]2c3ccccc3n3c4ccc(N)cc4ccc32)c(OC)c1OC,-6.46% (active)
9,COc1cc(/C=C2\Oc3cc(OCC(=O)c4ccccc4)ccc3C2=O)cc(OC)c1OC,118%
10,C=C1CC2(OC1=O)C(=O)N(CCCCCCCCCCCCN1C(=O)C3(CC(=C)C(=O)O3)c3ccccc31)c1ccccc12 (stereo not given),45.5%
11,CCCCCCn1c(-c2ccc(C(=O)O/N=C(\N)c3ccc4ccccc4c3)cc2)nc(-c2ccccc2)c1-c1ccccc1,2.97% (active)
12,COc1cc2c(cc1O)C(=O)CCCC2,90.3%
13,CC(C)N(CCCC#N)C(C)C,102%
14,CC(C)C[C@H](C(=O)N[C@@H](C)C(N)=O)N1CC=CCN(O)S1(=O)=O,110% [5 µM]
15,Cc1cc(Cl)ccc1NC(=O)/C(Cl)=C1/Sc2ccccc2NC1=O,93.1%
16,COc1ccc(Nc2ccnc(NCCCNc3ccnc4cc(Cl)ccc34)n2)cc1,-68.6% (active)
17,COc1ccc(Cn2cc3c(c2-c2ccccc2)CCc2cnoc2-3)cc1N,-19.8% (active)
18,CC(C)(C)c1nn(-c2ccccc2)c2c1CC1(CN2Cc2ccc3c(c2)OCO3)C(=O)c2ccccc2C1=O,102%
19,CCN1C(=O)N(CC)C2Nn3c(s/c(=C4\C(=O)N(CCC(C)C)c5ccccc54)c3=O)=NC21 (stereo not given),83.1%
20,CN(C)c1ccc(C(=S)c2ccc(N(C)C)cc2)cc1,62.8%
21,COc1ccccc1N1CCN(C(=O)c2ccc3nc(NC(=O)c4ccc(NCCc5ccccc5)c([N+](=O)[O-])c4)sc3c2)CC1,94.3%
22,COC(=O)[C@]12CC[C@@H](C(C)=O)[C@@H]1[C@H]1CC[C@@H]3[C@@]4(C)C/C(=C/c5cccnc5)C(=O)C(C)(C)[C@@H]4CC[C@@]3(C)[C@]1(C)CC2,-2.67% (active)
23,Oc1c(Br)cc(Br)c2ccc(Cn3cc(-c4ccc(C(F)(F)F)cc4)nn3)nc12,-5.83% (active)
24,COc1cc(-c2nc3ccc(C)cc3[nH]2)ccc1OCC(=O)N=Nc1c(O)[nH]c2ccc(Cl)cc12,-55.6% (active)
25,O=C(Nc1ccc(F)cc1)c1cc2ccccc2cc1O,71.2%
26,O=c1cc(C(F)(F)F)c2cc(-c3cc4ccccc4c(=O)o3)c(O)cc2o1,38.3%
27,COc1ncnc2c1cnn2C,114%

row,SMILES,growth
1,CC1(C)N=C(N)N=C(N)N1c1ccc(F)c(C(F)(F)F)c1,13.4%
2,C=C1C(=O)O[C@H]2[C@H]1CC/C(CNS(=O)(=O)c1ccc3ccccc3c1)=C\CC[C@@]1(C)O[C@@H]21,-48.4% (active)
3,CCCn1ccnc1C(O)c1ccc(OCc2ccccc2)c(OC)c1 (stereo not given),96.7%
4,CCN(CC)c1ccc2nc3c4ccccc4c(=NC(=O)c4ccccc4-c4c5ccc(N(CC)CC)cc5[o+]c5cc(N(CC)CC)ccc45)cc-3oc2c1,-69.7% (active)
5,CC/C=C\C[C@H](O)C/C=C1/C(=O)C(Cl)=C[C@@H]1C/C=C\CCCC(=O)OC,-2.33% (active)
6,O=C(N/N=C/c1c(Cl)cccc1Cl)c1ccc(C(F)(F)F)nc1Nc1cccc(C(F)(F)F)c1,-44.5% (active)
7,Cc1[nH]c2ccc(F)cc2c1CCNC(=O)C1CCN(C(=O)c2ccc(-c3ccccc3)cc2)CC1,55.3%
8,COc1ccc(-c2nc(SCC(=O)c3ccc(Br)cc3)[nH]c(=O)c2C#N)cc1,91.5%
9,COc1ccc(-n2cc(-c3ccccc3)c3c(SCC(=O)N/N=C/c4ccc([N+](=O)[O-])cc4)ncnc32)cc1,103%
10,CCN(CCO)CCNc1ccc(C)c2sc3cc(OC)ccc3c(=O)c12,67.5%
11,CCN1CCN(c2nc(C)cc(N(CCCNc3ccnc4cc(Cl)ccc34)Cc3ccc4c(c3)OCO4)n2)CC1,-60.4% (active)
12,O=c1c(/C=C/c2ccco2)nnc2sc(Nc3ccc(Cl)cc3)nn12,101%
13,COc1cc(-c2nc(C(=O)Nc3ccc(C)cc3)nn2-c2ccc(F)c(F)c2)cc(OC)c1OC,100%
14,CC(=O)c1cnc(-c2ccccc2)nc1CBr,41.5%
15,O=C(Nc1ccc(Oc2cccc(Cl)c2)c(Cl)c1)c1cccnn1,89.5%
16,COC12C=C/C(=C(/C(=O)OCc3csc(SC)n3)C(=O)CCCCCCCCC3(OC)C=C/C(=C(/C(=O)OCc4cnc(SC)s4)C(=O)CCCCCCCC1)O3)O2 (stereo not given),6.46% (active)
17,COc1ccc(-c2[nH]ncc2-c2cc(OC)c(OC)c(OC)c2)cc1,-35.5% (active)
18,CCCCCCCCCN1C(=O)/C(=c2\sc3n(c2=O)C2C(NN=3)N(CC)C(=O)N2CC)c2ccccc21 (stereo not given),84.1%
19,C=CCN1C(=O)/C(=C\c2ccc3c(c2)CCC3)SC1=S,79%
20,CN(C)C(CNc1oc(-c2cccc3ccccc23)nc1C#N)c1ccco1 (stereo not given),74.1%
21,C#CCOc1cccc(Nc2ncc3ncn(C4CCN(C(=O)CCl)C4)c3n2)c1 (stereo not given),-29% [6.25 µM] (active)
22,COc1cc(-c2cc(-c3nc4ccc(Cl)cc4[nH]3)[nH]n2)cc(OC)c1OC,38.4%
23,CC(=O)c1cccc(O)c1,100%
24,C#Cc1cccc(Nc2ncnc3cc(NC(=O)CCl)ccc23)c1,-41.3% (active)
25,COc1cc(C2CC(c3ccc(C)cc3)=NN2C(C)=O)ccc1Oc1ccnc2cc(Cl)ccc12 (stereo not given),100%
26,Cc1ccccc1-n1nnc(C(=O)Nc2ccc(-c3ccccc3)cn2)c1C,28.8% [50 µM]
27,COc1cc(/C=C/C(=O)c2ccc(F)cc2)ccc1OCCCCOc1cc2c(cc1OC)C(=O)N1CCCC1C=N2 (stereo not given),-32.6% (active)

row,SMILES,growth
1,CC(C)(C#N)N1CCN(c2ccccc2Cl)CC1,103%
2,Cc1cc(N2CCN(C)CC2)nc(N(CCNc2ccnc3cc(Cl)ccc23)Cc2ccco2)n1,8.29% (active)
3,COc1cc(-c2nc3ccccc3s2)ccc1OCc1nc2n(n1)S(=O)(=O)c1ccccc1N2c1ccccc1,16.2%
4,Cn1cc(-c2ccc(-c3cn(C)c4ccc(Cl)cc34)[nH]2)c2cc(Cl)ccc21,-37.8% (active)
5,C=C(CO)[C@@H]1CC[C@]2(COC3CCCCO3)CC[C@]3(C)[C@H](CC[C@@H]4[C@@]5(C)C=C(C=O)C(=O)C(C)(C)[C@@H]5CC[C@]43C)[C@@H]12 (stereo not given in full),-59.8% (active)
6,Cc1cccc(/C=C/c2c(C(=O)/C=C/c3ccccc3)c(C)nc3ccccc23)c1,-15.8% (active)
7,Cc1c(C(=O)O)nnn1-c1nccs1,95.5%
8,CC(C)(C#N)Nc1ccccc1,105%
9,C=C1C(=O)O[C@H]2[C@H]1CC/C(COC(=O)/C=C/C(=O)OC/C1=C/CC[C@@]3(C)O[C@H]3[C@H]3OC(=O)C(=C)[C@@H]3CC1)=C\CC[C@@]1(C)O[C@@H]21,-23.6% (active)
10,CCN(CC)CCOc1ccccc1C,101%
11,CCCCCCCC(=O)SCC/C=C/[C@@H]1CC(=O)NCc2cccc(n2)C2=N[C@@](C)(CS2)C(=O)N[C@@H](C(C)C)C(=O)N1,24.7%
12,Cc1cccc2c(=O)c3c(sc12)c(NCCN)nc1ccccc13,-62.7% (active)
13,O=C(CCl)N(c1ccccc1)c1ccccc1,101%
14,C=CCN1C(=O)c2cccc3c(N4CCOCC4)ccc(c23)C1=O,-5.15% (active)
15,COc1cccc2ccc(CC(O)(c3ccccc3)c3ccccc3)nc12,95.8%
16,COc1ccc2c(c1)c(-c1ccc(-c3cn(C)c4ccc(OC)cc34)o1)cn2C,-23% (active)
17,S=C1SCN(Cc2ccccc2)CN1Cc1ccccc1,16.5%
18,CC(=O)OC1CC2C3CCC4C[C@@H](NC(=O)C=C(C)C)CC[C@]4(C)C3CC[C@]2(C)[C@H]1C(C)N(C)C (stereo not given in full),-49.6% (active)
19,O=C(Nc1ccccc1)c1cc(-n2cnc([N+](=O)[O-])c2)cc(-n2cnc([N+](=O)[O-])c2)n1,96.4%
20,COc1cc(-c2cc(/C=C3\C(=O)Nc4ccc(Cl)cc43)[nH]n2)cc(OC)c1OC,-26% (active)
21,COc1cc(NC(=O)CCSc2nc3ccc(C)cc3c(=O)n2Cc2ccccc2)cc(OC)c1OC,116%
22,O=C(Nc1ncc(Cc2ccccc2Cl)s1)c1ccc2c(c1)OCCO2,-56.8% (active)
23,CCN(CC)c1ccc2nc3ccc(N=Nc4ccc(N(C)C)cc4)cc3[n+](-c3ccccc3)c2c1,-32.2% (active)
24,CC(C)(CCc1ccccn1)C(=O)CCCc1ccccn1,103%
25,COc1ccc(-c2oc(=O)ccc2-c2cc(OC)c(OC)c(OC)c2)cc1F,44.6%
26,O=C(O)c1ccc(-c2ccc(/C=N/Nc3nc(Nc4ccccc4)nc(N4CCCCC4)n3)o2)cc1,66.4%
